Most compounds without a hit are left out; they make up all but 11% or so of the library.
L3MBTL1 inh = L3MBTL1 (human) inhibition; Q9Y468; AlphaScreen L3MBTL1–H3K9me1 peptide binding; Potency, µM (highest dose often 57.1 µM), for inactives: at the top dose activity, negative = inhibition, usual class: inhibitors; 230,000 tested, 0.66% active; AID 485360; also: % is scaled to controls: 0 for no effect and ±100 for the full control effect; nearly all actives have a fitted effect of over 60% in size
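Read-out is AlphaScreen signal from streptavidin donor and nickel chelate acceptor beads (10 ug/mL final each) bridging L3MBTL1 (50 nM) and biotinylated K9-monomethylated H3(1-15) peptide (75 nM), after 30 min compound exposure at room temperature.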
JMJD2A Tudor inh = JMJD2A Tudor domain (human) inhibition; O75164; AID 504339; 390,000 tested, 4.4% active; AlphaScreen JMJD2A-Tudor / H3K4me3 peptide binding; Potency, µM (titrated, usually from 114 µM), without a hit: top-dose activity change, negative = inhibition, hits mostly inhibitors; also: % is scaled to controls: 0 for no effect and ±100 for the full control effect; nearly all actives have a fitted effect of over 50% in size
BAZ2B block = BAZ2B (human) inhibition; Potency, µM (series often up to 114 µM), without a hit: at the highest dose activity change, negative = inhibition, most hits filed as inhibitors; 360,000 tested, 4.4% active; AlphaScreen BAZ2B-H3K14Ac peptide displacement; also: % is scaled to controls: 0 for no effect and ±100 for the full control effect; nearly all actives have a fitted effect of over 60% in size
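Multi-concentration screen (max 110 uM) measuring displacement of acetylated histone H3 peptide from BAZ2B by AlphaScreen, using 50 nM protein, 50 nM peptide and 10 ug/mL streptavidin donor plus Ni-chelate acceptor beads.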
HP1b chromo inh = HP1-beta chromodomain-methylated histone interaction inhibition | AID 540317 | Potency, µM (series often up to 114 µM), without a hit: at the highest dose activity change, negative = inhibition, most hits filed as inhibitors | 390,000 tested, 0.56% active | AlphaScreen HP1-beta / biotin-H3K9me3 peptide binding; also: nearly all actives have a fitted effect of over 70% in size
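HP1-beta protein (50 nM final) preincubated 30 min at room temperature with biotinylated H3(1-18)K9me3 peptide (50 nM) in PBS pH 7.4, 0.01% Tween-20, then compound added for 30 min. AlphaScreen streptavidin donor/nickel chelate acceptor beads (10 ug/mL final), 30 min dark, luminescence read.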
G9a block = inhibitors of human histone lysine methyltransferase G9a; Potency, µM (series often up to 102 µM), for inactives: at the top dose activity, negative = inhibition, actives largely listed as inhibitors; Q96KQ7; G9a H3K9 monomethylation, AlphaScreen, 2 h; 350,000 tested, 8.8% active; AID 504332; also: % is scaled to controls: 0 for no effect and ±100 for the full control effect; nearly all actives have a fitted effect of over 75% in size
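G9a (20 nM) was preincubated 15 min with compound, then reacted 2 h at room temperature with 500 nM biotin-H3K9 peptide and 20 µM SAM. Monomethyl-H3K9 detected by AlphaScreen using anti-H3K9me1 antibody.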
The depositor's hits bear a star; ? = inconclusive; . = no result shown; [ ] = remark or other dose. Calls follow the shape of the dose curve; as a rule, active = well fitted inhibition curve with a large enough effect; inconclusive = small, poorly fitted or top-dose-only effect; inactive = no such curve, though single readings can be large or run the other way. Potency is read from the fitted curve at half-maximal effect.

SMILES	L3MBTL1 inh	JMJD2A Tudor inh	BAZ2B block	HP1b chromo inh	G9a block
N#C/C(=C\c1ccc(OCc2ccc(Cl)cc2)cc1)C(=O)Nc1cccc(C(=O)O)c1	.	?	56µM*	10%	?
CCN(CC)CCn1c(NCc2cc(OC)ccc2OC)nc2ccccc21	-16%	50µM*	-33%	5%	?
CCOc1ccc(OC(=O)c2cn(-c3ccc(C)cc3)c(=O)c3ccccc23)cc1	.	50µM*	1%	25%[57 µM]	7%[59 µM]
Cc1nn(-c2ccccc2)c(N2CCCC2)c1/C=N/Nc1ccc(S(N)(=O)=O)cc1[N+](=O)[O-]	?	7.1µM*	10µM*	40µM*	10µM*
COc1ccc(-c2cn3nc(N4CCCC(C(=O)Nc5ccccc5OC)C4)sc3n2)cc1 (centres undefined)	.	-23%	-11%	-5%	?
C=CC[n+]1ccc2ccccc2c1C	-3%	?	3%	10%	-37%
CCOC(=O)/C(=N\Nc1ccccc1)S(=O)(=O)c1ccccc1	.	?	-7%	-7%	?
COCCn1c(=S)[nH]c2cc(C(=O)NCC3CCCO3)ccc2c1=O (centres undefined)	2%	18µM*	?	24%	?
Nc1nc(-c2ccc3c(c2)OCCO3)cs1	0%	-35%	.	0%	?
Cc1cccc(NC2CNC(=O)NC2=O)c1 (centres undefined)	.	-19%	.	5%	.
COC(=O)[C@@]1(Cc2ccc(F)cc2)[C@H]2c3cc(C(=O)N(C)C)n(Cc4ccc(OC(F)(F)F)cc4)c3C[C@H]2CN1C(=O)c1ccccc1	0%	.	-38%	.	50µM*
O=C(CSc1n[nH]c(-c2ccncc2)n1)Nc1ccc(F)cc1	.	-9%	-18%	28%	5%
O=c1c2cc(NC(=S)NCCN3CCCCCC3)ccc2nc2n1CCCCC2	-5%	-32%	-21%	6%	?
COc1ccccc1NC(=O)C(=O)NCCc1csc(-c2cccc(F)c2)n1	.	-6%	1%	14%[57 µM]	16%[59 µM]
CCCC/C=C/[C@H](C)[C@@](C)(COC(=O)c1ccc(Br)cc1)Cc1ccccc1	.	12%	.	50%	.
CCOC(=S)NC(=O)c1sc2ccccc2c1Cl	-7%	-23%	-28%[57.1 µM]	-17%	28%[0.501 µM]
Cc1nc2ccc(S(=O)(=O)CCC(=O)Nc3ccc(F)cc3C)cc2s1	.	71µM*	-3%	-11%	4.5µM*
COc1cccc(-c2sc3ccc(OC)cc3c2-c2ccc(O)cc2)c1	-7%	-28%	0%	23%	8%[0.501 µM]
O=C(NC(=S)NNC(=O)c1ccccc1[N+](=O)[O-])c1ccc(Br)cc1	8%	-26%	7%	-15%	8.9µM*
Cc1ccc2c(c1)/C(=C/c1ccccc1)C(=O)N2	.	?	?	-8%	13%
CN(C)c1ccc(CN(Cc2ccco2)C(=O)c2ccc(F)cc2)cc1	.	45µM*	35µM*	?	13µM*
CC(C)CN(C(=O)c1cccc(S(=O)(=O)N2CCN(C)CC2)c1)C1CCS(=O)(=O)C1 (centres undefined)	7%	-12%	-4%	8%	5%[0.501 µM]
COc1ccc(CCNC(=O)Cc2c(C)c3c(cc(C)c4c(C)coc43)oc2=O)cc1OC	.	-14%	-10%	22%	-3%[59 µM]
CCCCOc1ccc(C(=O)N(Cc2ccc(C(C)C)cc2)C2CCS(=O)(=O)C2)cc1 (centres undefined)	.	-18%	-18%	21%	3%[59 µM]
COc1ccc(Nc2c3ccccc3nc3ccccc23)cc1	.	?	?	-20%	40µM*
SMILES	L3MBTL1 inh	JMJD2A Tudor inh	BAZ2B block	HP1b chromo inh	G9a block
COc1cccc(NC(=O)Nc2ccc3c(c2)nc(C)n3C)c1	10%	-20%	2%	-1%	29%[0.501 µM]
COc1ccc(/C=C/C(=O)c2ccc(C)c([N+](=O)[O-])c2)cc1O	-14%	?	?	-22%	45µM*
COc1ccccc1-c1noc(-c2ccc(NC(C)C)c([N+](=O)[O-])c2)n1	.	0%	?	59%	-33%[59 µM]
Clc1ccccc1CO/N=C1\CCCc2nonc21	41%	55%	120%	133%	62%[59 µM]
CCC(C)[C@H](NC(=O)N1CC(=O)Nc2ccccc21)C(=O)N[C@@H](C(=O)O)c1ccccc1 (some centres undefined)	.	-24%	-12%	17%	79µM*
Cc1ccc(-c2cc(-c3ccc(F)cc3)nc(N)c2C#N)o1	.	-4%	-3%	45%	2.5µM*
Cc1ccc2nc(Nc3ccc(Br)cc3)nc(-c3ccccc3)c2c1	.	48%	20%	177%	48%[59 µM]
O=C(CSc1nccn1Cc1ccc(F)cc1)Nc1nc2ccccc2s1	.	?	?	-18%[57 µM]	-47%[59 µM]
CCO/C=C1/C(=O)N(c2ccc(OC)cc2)C(=O)c2ccccc21	4%	-23%	-15%	27%	25µM*
c1ccc2c(C[C@@H]3CNCCN3CC3CCCCC3)cccc2c1	-7%	?	40µM*	-2%	16%[2.33 µM]
Cc1cccc(N(Cc2ccccc2)C(=O)c2cc(S(=O)(=O)N3CCOCC3)ccc2Cl)c1	23%	-9%	-7%	14%	-34%
CC(C)(C)c1cc[n+](-c2[nH]c(=O)sc2/C=N/NC([S-])=Nc2ccccc2)cc1	-16%	-30%	-31%	-15%	14µM*
COc1ccc(C2C(=O)N(C3CCCCCC3)CC(=O)N2CCc2ccc(OC)c(OC)c2)cc1 (centres undefined)	.	-29%	-11%	29%	-23%[59 µM]
CC(C)(C)CC(=O)Nc1nnc2n1CCS2	.	-8%	-4%	14%[57 µM]	38%[59 µM]
CC(C)C[C@@H](CN)NC(=O)c1nc[nH]c1C(=O)N[C@@H](CC(=O)O)C(=O)CNC[C@H](C)NC(=O)c1nc[nH]c1C(=O)N[C@@H](CC(=O)O)C(=O)O	.	89µM*	.	89%	.
Cc1ccc(CNC(=O)CS(=O)Cc2nc(-c3cccs3)oc2C)cc1 (centres undefined)	.	-26%	-5%	20%	50µM*
Cc1ccccc1C(=O)Nc1cccc(OCc2cc(=O)n3cccc(C)c3n2)c1	.	-8%	2%	6%[57 µM]	-17%[59 µM]
CC1=C(C(=O)OCc2ccc(C)cc2)C(c2ccc(O)c([N+](=O)[O-])c2)NC(=O)N1 (centres undefined)	22%	-1%	0%	15%	42%
N#CC1=C(c2ccccc2)/C(=C/c2ccccc2)OC1=O	.	?	22µM*	?	13µM*
CN1C(=O)/C(=C\C(=O)c2cccs2)c2ccccc21	-4%	50µM*	20µM*	45µM*	20µM*
CCO/C=C1/C(=O)N(CC)c2ccccc21	0%	-9%[11.4 µM]	6%	-2%	?
CCCN1/C(=C2/SC(=S)N(CC)C2=O)C=Cc2ccccc21	.	3.2µM*	2µM*	?	?

Source: PubChem
